The text below walks through data of PubChem BioAssay (NCI).

Each structure is given as a SMILES string. Values joined by “and” are separate entries in the source; they are usually repeats but may differ in a detail not shown here. Equal values may be shown once. This is part of a sample that, as a whole, favours compounds with a hit. Of some 83,000 tested, about 20% had one in any assay.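 The test compound was applied at a single concentration to cells in 96-well plates for 48 hours, and percent growth was recorded.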 Unmarked numbers belong to inactive results. Active and inactive are the calls of the source. The calls were made as follows: active = growth percent below 10; inactive = the rest.

Common to all, as to test: NCI-60 one-dose screen, 48 h (100 = growth as untreated, 0 = no growth, -100 = all killed)
Common to all, as to details: 10 µM unless noted

Assay [1] relates to T-47D breast.
For assay [2], the system named is BT-549 breast.
Assay [3] deals with MDA-MB-435 melanoma.
In assay [4] the test system is SW-620 colon.
In assay [5] the test system is MCF7 breast.
For assay [6], the system named is HCT-116 colon.
Assay [7] has as its system HCC-2998 colon.
Assay [8] concerns KM12 colon.

As to `CN1CCN(C(=O)OCc2nc3c(N4CCOCC4)nc(Cl)nc3n2C)CC1`, the growth is -29.3% (active) in assay [1]; -84.2% (active) in assay [2]; -55.4% (active) in assay [3]; -84.9% (active) in assay [4]; -45.9% (active) in assay [5]; -88.5% (active) in assay [6]. Moreover, the growth is -9.16% (active) in assay [7] and 15.5% in assay [8].

Turning to `CC(C)(C)c1cc(C(C)(C)c2ccccc2)cc(Cc2cc(C(C)(C)c3ccccc3)cc(C(C)(C)C)c2O)c1O`, the growth in assay [1] was 95.3%; in assay [2], 93.1%; in assay [3] it was 115%; in assay [4], 104%; in assay [5], 94.6%; in assay [6] it was 93.1%. The results for the growth in assay [7] and in assay [8] were 107% and 106%, respectively.

`CC(=O)Nc1c(I)c(NC(C)=O)c(I)c(C(=O)O)c1I`: the growth was 96.6% and 102% in assay [1]; 101% and 97.9% in assay [2]; 101% and 102% in assay [3]; 102% and 117% in assay [4]; 98.6% and 96.9% in assay [5]; 110% and 93% in assay [6]. Moreover, the growth is 106% in assay [7]; 104% and 123% in assay [8].

On to `COc1ccccc1/C=C1\COc2ccc(O)cc2C1=O`, for which the growth in assay [1] is 82.8%; in assay [2], 76.2%; in assay [3], 14.9%; in assay [4], 9.45% (active); in assay [5], 12.8%; in assay [6], 42%. Besides, the growth is 113% in assay [7] and 16.6% in assay [8].

`CCN1C(=O)/C(=c2\sc3n(c2=O)C2C(NN=3)N(CC)C(=O)N2CC)c2ccccc21` (stereo not given): the growth was 39.5% in assay [1]; 17.8% in assay [2]; -32.6% (active) in assay [3]; 29.7% in assay [4]; 26% in assay [5]; 9.36% (active) in assay [6]. The growth in assay [7] was 30%; in assay [8] it was 13.7%.

In the case of `CC12CCC(C(=O)CC1=O)C2(C)C` (stereo not given), the growth is 105% and 93.4% in assay [1]; 110% and 104% in assay [2]; 106% and 110% in assay [3]; 105% and 109% in assay [4]; 103% and 98.4% in assay [5]; 106% and 97.1% in assay [6]. Moreover, the growth in assay [7] is 108% and 98.5%; in assay [8], 108% and 101%.

Turning to `Nc1nc2ccccc2c2c(=O)c3ccc(Cl)cc3sc12`, the growth in assay [1] was 53.9%; in assay [2], 94.3%; in assay [3], 101%; in assay [4], 76%; in assay [5], 29.9%; in assay [6], 82.1%. Besides, the growth is 114% in assay [7] and 87.5% in assay [8].

Turning to `C#CCn1cnc2cnc(Nc3cccc(NC(=O)CCl)c3)nc21`, the growth in assay [1] is 5.42% [6.25 µM] (active); in assay [2], 3.26% [6.25 µM] (active); in assay [3] it was -19.6% [6.25 µM] (active); in assay [4] it was 0.405% [6.25 µM] (active); in assay [5] it was -6.48% [6.25 µM] (active); in assay [6], -30.2% [6.25 µM] (active). Also, the growth is -11.4% [6.25 µM] (active) in assay [7] and -2.39% [6.25 µM] (active) in assay [8].

Take `ON=C1CCCCCCCC1`: the growth in assay [1] is 97.7% and 99.2%; in assay [2], 110% and 101%; in assay [3], 103% and 113%; in assay [4], 108% and 105%; in assay [5], 98.9% and 91.3%; in assay [6], 105% and 104%. Further, the growth in assay [7] was 100% and 103%; in assay [8], 97% and 97.8%.

`CCOc1ccccc1NC(=O)c1cc2ccccc2cc1O`: the growth in assay [1] is 51.7%; in assay [2] it was 85%; in assay [3] it was 49.4%; in assay [4], 64.7%; in assay [5], 70.3%; in assay [6] it was 31.9%. Further, the values for the growth in assay [7] and in assay [8] were 76.3% and 33.6%, respectively.

As for `C=C1C(=O)O[C@H]2[C@H]1CC/C(COC(=O)NCc1ccc(Cn3c(=O)sn(CCCI)c3=O)cc1)=C\CC[C@@]1(C)O[C@@H]21`, the growth in assay [1] is 8.47% (active); in assay [2], 40.8%; in assay [3], 17.5%; in assay [4] it was -42.9% (active); in assay [5], 4.45% (active); in assay [6], -52% (active). Further, the values for the growth in assay [7] and in assay [8] were 104% and 100%, respectively.

Take `NC(=O)c1c(NC(=O)/C=C/c2cccs2)sc2c1CCC(=O)C2`: the growth is 16.2% in assay [1]; 20.1% in assay [2]; 14.2% in assay [3]; 15.1% in assay [4]; 14.1% in assay [5]; 8.1% (active) in assay [6]. Moreover, the growth in assay [7] was 85.2%; in assay [8], 14.8%.

For `N=c1ccccn1CCO`, the growth in assay [1] is 103%; in assay [2] it was 113%; in assay [3], 113%; in assay [4] it was 114%; in assay [5], 102%; in assay [6] it was 100%. Moreover, the growth was 94.6% in assay [7] and 112% in assay [8].

With `N#Cc1ccccc1-c1ccc(Cn2c(-c3cscn3)nc3c(Cl)cccc32)cc1`, the growth in assay [1] is 56.3%; in assay [2], 76.1%; in assay [3], 90.1%; in assay [4] it was 87.6%; in assay [5] it was 64.2%; in assay [6] it was 51.2%. For the same compound, the growth in assay [7] was 93%; in assay [8] it was 77.1%.

On to `Cn1c(=O)c2c(nc(Nc3cc(=O)[nH]c(=O)[nH]3)n2Cc2ccccc2)n(C)c1=O`, for which the growth in assay [1] is 18.9%; in assay [2], 98.2%; in assay [3], -73% (active); in assay [4], 19.3%; in assay [5], 95.5%; in assay [6] it was 94.2%. Besides, the figures for the growth in assay [7] and in assay [8] were 107% and 5.18% (active), respectively.
